From PubChem BioAssay
Several values for one entry are separate records, joined by “and”; a condition that tells them apart may be missing. Equal values may be shown once. For some of these results: Measured potencies and affinities stand elsewhere. Activity calls are given as the source filed them. Rule as the data show it, unless noted: active = parasite load remaining mostly below about 12% (no sharp cut-off); inactive = mostly above about 10%.

Legend:
[1] = blockers of polyQ-driven CASP3 activation – cell-based (AID 1583); details: polyglutamine-induced caspase-3 activation, cell assay; stronger effect = higher value;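 tested at 10 µM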
[2] = yeast 75Q aggregation reduction – 75Q-TubU reporter (AID 1593); details: Yeast 75Q polyglutamine aggregation reporter
[3] = restoration of touch response, mutant HTT neurons – whole organism, C. elegans mechanosensory neurons, N-terminal huntingtin (AID 1599); details: C. elegans polyQ-huntingtin mechanosensory neurons, stronger effect = higher value
[4] = blockers of cytochrome c efflux from mitochondria – biochemical, purified mitochondria (AID 1603); details: stronger effect = lower value;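 also: mouse liver mitochondria challenged with calcium chloride; signal normalized to the plate average as 100%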
[5] = polyglutamine aggregate formation blockers (AID 1604); details: polyglutamine-induced protein aggregation inhibition assay; stronger effect = higher value; tested at 2.5 µM
[6] = glutamate transport activators, MN-1 cells, MN-1 cell line (AID 1612); details: MN-1 motor neuron cells, stronger effect = higher value;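 also: tested at 1 µM final; 0% = mean of DMSO vehicle wells on each plate; positive means more glutamate uptake than control and negative means less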
[7] = GFP-Q80 aggregate reduction, neuronal-like cells, cell-based, NGF-treated PC12, GFPQ80 (AID 1614); details: PC12 NGF-treated GFP-polyQ80 inclusion reduction;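 also: lower means fewer inclusions and 0 means no inclusions at all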
[8] = 75Q-TubH aggregate inhibition, S. cerevisiae, yeast (AID 1616); details: S. cerevisiae 75Q-TubH polyglutamine aggregation suppression; stronger effect = higher value
[9] = P. berghei load reduction in hepatocytes – cell-based, HepG2, luciferase luminescence, HepG2 viability, primary screen (AID 624349);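 also: 100% = mean of DMSO negative control wells on the same plate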; details: P. berghei liver stage in HepG2, luciferase luminescence, concentration not given here; parasite load remaining: stronger effect = lower value; viability: measured here: HepG2 viability without parasites
[10] = system: Hepatitis C virus NS3 helicase; assay: blockers of NS3h binding to ssDNA – biochemical, fluorescence polarization, LOPAC1280 library, primary screen (AID 687035; in the data active = inhibition above about 37%); details: Purified HCV NS3 helicase, Cy5-dT15 ssDNA binding fluorescence polarization; stronger effect = higher value; concentration not given here
[11] = compounds altering Cy5-DNA-NS3h complex signal – biochemical, LOPAC1280, artefact control for HCV NS3 helicase inhibitor project (AID 687037; call rule not given here); details: Cy5-DNA-NS3h complex fluorescence interference counterscreen
[12] = EMT-state selective cytotoxicity in co-culture – imaging, PC-3E GFP, TEM4-18 mCherry, primary screen (AID 1345086;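 active = compounds killing one labelled cell type while sparing the other, by normalised counts and ratio limits, not self-fluorescent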;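 as to all read-outs here: cells exposed to compound for 72 h before imaging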;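 as to red/green cell ratio (normalised): normalised mesenchymal count divided by normalised epithelial count so high means epithelial killing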); details: PC-3E GFP / TEM4-18 mCherry co-culture, imaging cell counts, at 1 µM; for red/green cell ratio (normalised): actives lie on both sides, counts scaled to control wells, 1 = unselective
[13] = viability loss with induced miR-34 in A549 – imaging, A549 dox-inducible miR-34, nuclei and caspase counts, primary screen (AID 1347080;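 active = compounds whose cell count with miR-34 switched on is under 0.7 times the count with it off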); details: A549 miR-34 inducible, Hoechst nuclei count, 48 h
[14] = measured here: epithelial PC-3E GFP cell survival
[15] = measured here: mesenchymal TEM4-18 mCherry cell survival
[16] = stronger effect = lower value, cell number ratio, induced over uninduced
[17] = measured here: relative caspase fold change +Dox/-Dox
[18] = measured here: total cells with miR-34 induction, stronger effect = lower value
[19] = measured here: total cells without miR-34 induction

SMILES | inhibition [1] | score [2] | rescue above control [3] | cytochrome c release ratio [4] | inhibition of aggregation [5] | glutamate uptake change [6] | inclusion score [7] | aggregation suppression score [8] | parasite load remaining [9] | viability [9] | inhibition [10] | fluorescence ratio (interference) [11] | red/green cell ratio (normalised) [12] | normalised cell number [12, 14] | normalised cell number [12, 15] | fold change [13, 16] | fold change [13, 17] | cell count [13, 18] | cell count [13, 19]
NC(N)=N/N=C\c1c(Cl)cccc1Cl | -8.15% | 1.22 | -12.2 | 1.41 | 61% | 33.9% | 2 | 0.91 | 56% (inactive) and 40.7% (inactive) | 69.3% and 86.4% | 0% (inactive) | 1 (inactive) | 1.13 (inactive) | 1.05 | 1.18 | 0.816 (inactive) | 0.826 | 8780 | 10800
C[C@]12CCC(=O)C=C1CCC1C2[C@@H](O)C[C@@]2(C)C1CC[C@]2(O)C(=O)CO (stereo not given in full) | 5.24% | 1.39 | -4.34 | 1.36 | 63.4% | 10.6% | 2 | 1.61 | 94% (inactive) | 99.2% | – | – | 1.04 (inactive) | 1.28 | 1.34 | 0.949 (inactive) | 3.13 | 7100 | 7490
C[C@]12CCC3c4ccc(O)cc4CCC3C1CC[C@@H]2OC(=O)CCC1CCCC1 (stereo not given in full) | 30.9% | -0.35 | -0.57 | 0.97 | 94.4% | -6.63% | – | 0.396 | 77.3% (inactive) and 37.9% (inactive) | 74.2% and 90.6% | – | – | 1.54 (inactive) | 0.83 | 1.27 | 1 (inactive) | 1.31 | 11300 | 11300
CCCCCC(=O)O[C@]1(C(C)=O)CCC2C3CCC4=CC(=O)CC[C@]4(C)C3CC[C@@]21C (stereo not given in full) | 18.1% | -0.83 | -3.14 | 0.32 | 35% | 9.62% | – | 0.43 | 13.1% (inactive) and 0.105% (inactive) | 72.1% and 76.8% | – | – | 1.01 (inactive) | 1.08 | 1.09 | 0.912 (inactive) | 1.72 | 7140 | 7840
C[C@]12CCC3c4ccc(O)cc4CCC3C1C[C@@H](O)[C@@H]2O (stereo not given in full) | -10.9% | 0.64 | 0.35 | 0.85 | 84.5% | -5.15% | 2 | 0.718 | 84.5% (inactive) and 67.1% (inactive) | 72.3% and 96.2% | – | – | 0.95 (inactive) | 1 | 0.95 | 0.868 (inactive) | 1.18 | 11100 | 12800
